According to PubChem BioAssay:

Target: Pro-neuregulin-1, membrane-bound isoform (Homo sapiens) (UniProt Q02297)
Assay: NRG1 binders on small-molecule microarrays, primary screen, psychiatric disease protein project, biochemical, small-molecule microarray, fluorescence 635/667 (AID 1075);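 also: score combines 667 nm spot fluorescence with signal to noise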
Conditions: NRG1 binding, 635 nm fluorescence, higher = more signal

Sequence of Pro-neuregulin-1, membrane-bound isoform (Homo sapiens) (Q02297 whole entry, looked up, canonical isoform): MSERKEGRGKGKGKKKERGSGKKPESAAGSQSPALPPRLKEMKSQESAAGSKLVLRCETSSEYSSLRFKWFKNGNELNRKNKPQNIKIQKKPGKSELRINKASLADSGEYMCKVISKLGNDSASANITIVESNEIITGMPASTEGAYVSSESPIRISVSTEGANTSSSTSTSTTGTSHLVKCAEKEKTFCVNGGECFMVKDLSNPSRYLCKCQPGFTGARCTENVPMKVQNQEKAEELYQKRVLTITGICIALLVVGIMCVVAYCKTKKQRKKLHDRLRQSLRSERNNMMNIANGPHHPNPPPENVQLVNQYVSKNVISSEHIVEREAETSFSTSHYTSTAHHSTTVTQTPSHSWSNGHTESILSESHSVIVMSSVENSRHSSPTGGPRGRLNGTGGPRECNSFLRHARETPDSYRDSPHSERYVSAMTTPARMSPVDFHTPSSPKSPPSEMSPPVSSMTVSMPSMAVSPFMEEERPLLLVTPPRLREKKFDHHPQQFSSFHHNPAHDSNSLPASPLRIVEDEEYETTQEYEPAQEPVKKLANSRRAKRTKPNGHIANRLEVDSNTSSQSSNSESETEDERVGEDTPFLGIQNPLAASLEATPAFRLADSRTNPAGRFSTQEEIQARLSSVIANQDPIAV

**Q.** For CC(C)CON=C1[C@H]2CCn3c(=O)n(-c4ccccc4)c(=O)n3[C@H]2[C@H](O)[C@@H]2O[C@H]12, which composite z-score is on record?
**A.** Its composite z-score is -0.0371.

**Q.** For O=C1C[C@@H](O)[C@@H](O)[C@@H]2[C@@H]3C(=O)N(c4cccc(Oc5ccccc5)c4)C(=O)[C@@H]3CC[C@@H]12, which composite z-score is on record?
**A.** Its composite z-score is 0.713.

**Q.** How did the composite z-score turn out when CO[C@H]([C@@H](C)[C@H](OC)c1ccccc1)[C@H](C)[C@@H](OC)[C@H](C)C(C)=O was run?
**A.** The composite z-score was -0.383.

**Q.** Which composite z-score does the source give for Cc1ccc(S[C@]2(C(=O)NCC(F)(F)F)CC(=O)N(Cc3ccccc3Cl)[C@@H]2c2ccc(CO)cc2I)cc1 here?
**A.** Its composite z-score is 2.01.

**Q.** With O=C1O[C@@H](c2ccccc2)[C@@H](c2ccccc2)N2[C@@H](c3ccc(O)cc3)[C@]3(C(=O)Nc4ccccc43)[C@@H](C(=O)O)[C@H]12 as the compound, how does the composite z-score read?
**A.** The composite z-score was 1.67.

**Q.** How did the composite z-score turn out when COCCNC(=O)OCC1CCCC2(CC(OC(=O)NCCc3ccc(F)cc3)CC(CCC(=O)N[C@@H](C)C(=O)OC)O2)O1 (stereo partly specified) was run?
**A.** The composite z-score was 0.511.

**Q.** How did the composite z-score turn out when CCCNC(=O)[C@@H]1c2ccccc2C(=O)N(c2ccc(C)cn2)[C@H]1c1ccc(CO)cc1 was run?
**A.** The composite z-score was -0.465.

**Q.** How did the composite z-score turn out when CCOC(=O)[C@H](CC(C)C)NC(=O)CCC1CC(OC(=O)NCCc2ccc(F)cc2)CC2(CCCC(COC(=O)NCc3ccccc3)O2)O1 (stereo partly specified) was run?
**A.** The composite z-score was 1.13.

**Q.** With CCOC(=O)CCN1C(=O)[C@H]2[C@H]3[C@H](O)[C@H](O)CC(=O)[C@H]3CC[C@H]2C1=O as the compound, how does the composite z-score read?
**A.** The composite z-score was 0.217.

**Q.** With C=CCC(OC(C)=O)[C@@H]1[C@@H](N(Cc2cc3ccccc3o2)C(=O)Cc2ccc(F)cc2)c2cc(OCCCO)ccc2N1C(=O)Cc1ccc(OC)cc1 (stereo partly specified) as the compound, how does the composite z-score read?
**A.** The composite z-score was 0.16.

**Q.** With CCOC(=O)NN=C1C[C@@H](O)[C@@H](O)[C@@H]2[C@@H]3C(=O)N(C[C@@H]4CCCO4)C(=O)[C@@H]3CC[C@@H]12 as the compound, how does the composite z-score read?
**A.** The composite z-score was 0.121.

**Q.** With COc1ccc(-c2nc3c(c4c2C[C@H](C)OC4)CN(CCC(C)C)CC3)cc1 as the compound, how does the composite z-score read?
**A.** The composite z-score was 0.114.

**Q.** For CO[C@@H]1COC(=O)[C@@H]2CCCN2C(=O)[C@@H](C)COC(=O)[C@H](COCc2ccccc2)NC(=O)CC=C[C@H]1C, which composite z-score is on record?
**A.** The composite z-score was 0.101.

**Q.** How did the composite z-score turn out when CCN1C(=O)[C@H]2[C@H]3[C@H](O)[C@H](O)CC(=NOC(C)CN4CCCCc5nc(C)c(C)cc54)[C@@H]3CC[C@H]2C1=O (stereo partly specified) was run?
**A.** Its composite z-score is -0.531.

**Q.** For CCc1cc2c(nc1CC)CCN(CCC(C)=NO[C@@H](C)c1cc(-c3c(C)cc(C)cc3C)no1)C2, which composite z-score is on record?
**A.** The composite z-score was 0.191.

**Q.** Which composite z-score does the source give for CO[C@H]1O[C@H](CO)[C@@H](OC(=O)Nc2ccc3c(c2)OCO3)[C@H](OC(=O)Nc2ccccc2-c2ccccc2)[C@@H]1OC(=O)Nc1ccccc1-c1ccccc1 here?
**A.** Its composite z-score is 0.985.

**Q.** Which composite z-score does the source give for COC(=O)[C@@]1(Cc2ccc(F)cc2)[C@H]2c3cc(C(=O)N(C)C)n(Cc4ccc(OC)c(OC)c4)c3C[C@H]2CN1C(=O)c1ccccc1 here?
**A.** Its composite z-score is 0.641.

**Q.** CC(C)NC(=O)[C@@]1(C)c2ccccc2C(=O)N(Cc2cc(F)cc(C(F)(F)F)c2)[C@H]1c1ccc(CO)cc1 was tested. Which composite z-score did it give?
**A.** The composite z-score was 0.341.

**Q.** With O=C1NC(=O)C2C1C=CC(C(O)Cc1ccccc1)N2Nc1ccccn1 (stereo unspecified) as the compound, how does the composite z-score read?
**A.** The composite z-score was 1.79.

**Q.** How did the composite z-score turn out when CC[C@@H](c1ccccc1)n1c(=O)n2n(c1=O)[C@H]1[C@H](O)[C@@H]3O[C@@H]3C(=NOCC(C)C)[C@H]1CC2 was run?
**A.** The composite z-score was -0.0258.

**Q.** COc1cccc([C@H]2Oc3ccc(OC)cc3C(=NO[C@H](C)c3cn([C@@H]4COC[C@H]4O)nn3)[C@@H]2O)c1 was tested. Which composite z-score did it give?
**A.** The composite z-score was 0.0671.

**Q.** How did the composite z-score turn out when COCCOC(=O)N1C(=O)[C@@]2(c3cc(C#CCNC(N)=O)ccc31)[C@H](c1ccc(O)cc1)N1[C@H](c3ccccc3)[C@H](c3ccccc3)OC(=O)[C@H]1[C@@H]2C(=O)N1CCCCCCC1 was run?
**A.** Its composite z-score is 0.523.

**Q.** Which composite z-score does the source give for C[C@@H](c1ccccc1)N1C(=O)[C@H]2[C@H]3[C@H](O)C=CC(=O)[C@@H]3CC[C@H]2C1=O here?
**A.** The composite z-score was 0.185.

**Q.** For CCCC[C@H]1OB(O)C[C@H]2C1=C(C)C[C@H]1C(=O)N(C)C(=O)[C@H]12, which composite z-score is on record?
**A.** The composite z-score was 0.053.

**Q.** For CCCCc1nc2c(c3c1C[C@H](C)OC3)CN(CCC(C)C)CC2, which composite z-score is on record?
**A.** The composite z-score was 0.788.

**Q.** C/C=C\[C@@H](NCc1ccccc1Br)[C@@H](O)Cc1ccccc1 was tested. Which composite z-score did it give?
**A.** The composite z-score was -0.0182.

**Q.** For CC(=O)C[C@H](O)[C@@H](NC(=O)OC(C)(C)C)C(C)C, which composite z-score is on record?
**A.** Its composite z-score is -0.759.

**Q.** CC(C)=CCCC(C)=CCON=C1C[C@@H](O)[C@@H](O)[C@@H]2[C@@H]3C(=O)N(C[C@@H]4CCCO4)C(=O)[C@@H]3CC[C@@H]12 was tested. Which composite z-score did it give?
**A.** The composite z-score was 0.614.

**Q.** CCOC(=O)NN=C1C[C@@H](O)[C@@H](O)[C@@H]2[C@@H]3C(=O)N(C(C)(C)C)C(=O)[C@@H]3CC[C@@H]12 was tested. Which composite z-score did it give?
**A.** Its composite z-score is -0.904.

**Q.** Which composite z-score does the source give for COCCCNC(=O)[C@]1(Cc2ccccc2)N=C(c2ccc(OCCCO)cc2)O[C@@H]1c1ccccc1 here?
**A.** The composite z-score was 1.54.

**Q.** CC(C)=NOCc1ccc(-c2cc(-c3ccccc3)no2)cc1 was tested. Which composite z-score did it give?
**A.** The composite z-score was -0.225.

**Q.** With COCCCNC(=O)[C@@]1(Sc2ccc(C)cc2)CC(=O)N(Cc2ccccc2)[C@@H]1c1ccc(CO)cc1I as the compound, how does the composite z-score read?
**A.** The composite z-score was 1.38.

**Q.** For COc1ccc(-c2ccc3c(n2)CCCN3CC(O)CN2CCCc3nc(C)c(C)cc32)cc1 (stereo unspecified), which composite z-score is on record?
**A.** Its composite z-score is 0.641.

**Q.** Which composite z-score does the source give for CC(=O)OC[C@H]1O[C@H](CC=NOC[C@@H](C)[C@H](OCc2ccccc2)C(C)C)C=C[C@@H]1OC(C)=O here?
**A.** Its composite z-score is -0.254.

**Q.** With CC(CCC(=O)OC[C@H]1O[C@H](C#Cc2ccccc2)C=C[C@@H]1Oc1ccc(C)cc1)=NO[C@@H](C)c1cn([C@H](CO)Cc2ccccc2)nn1 as the compound, how does the composite z-score read?
**A.** The composite z-score was 0.122.

**Q.** How did the composite z-score turn out when COc1ccc([Si](C)(C)[C@H]2[C@H](CCO)O[C@@]3(C(=O)N(Cc4cccc(NC(=O)[C@H](C)O)c4)c4ccccc43)[C@@H]2C)cc1 was run?
**A.** Its composite z-score is 0.84.
